In PubChem BioAssay (NCATS):
Several values for one entry are separate records, joined by “and”; a condition that tells them apart may be missing. Equal entries are not always repeated. Records with an inconclusive call do not appear. Activity calls are given as the source filed them. The call rests on the fitted dose curve; in most records, active means well fitted inhibition curve with a large enough effect; inconclusive means small, poorly fitted or top-dose-only effect; inactive means flat fitted curve, though single readings scatter.

Legend:
KB-3-1 = test: Cytotoxic Profiling of Annotated Libraries Using Quantitative High-Throughput Screening (AID 1296008); settings: Five cell lines viability, CellTiter-Glo ATP luminescence, 48-72 h; max response: hits give low values
Outline: (§1)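 Cytotoxicity was measured as CellTiter-Glo ATP luminescence, read after 10 min at room temperature. Compound treatment of the cells lasted 48 or 72 hr at 37 degrees Celsius in a qHTS format.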

HACAT = test: qHTS assay to identify novel small-molecules to repurpose for Merkel cell carcinoma treatment (AID 1296009); settings: MCC and control cell lines, CellTiter-Glo viability, 72 h; at 44.8 µM (top of the series) unless noted; further: potency means the concentration at half of the fitted maximal effect
Outline: (§2)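 72 hr, 37 degree celsius; NPC 8-pt / MIPE 11-pt dose response; compound pinned in DMSO; CellTiter-Glo, 10 min RT, luminescence; normalized to no-cell and DMSO controls.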

MCC-13 = test: as above; settings: MCC and control cell lines, CellTiter-Glo viability, 72 h; series mostly up to 46 µM
Outline: as §2

MCC-26 = test: as above; settings: MCC and control cell lines, CellTiter-Glo viability, 72 h; series mostly up to 46 µM
Outline: as §2

NIH3T3 [1] = test: Cytotoxic Profiling of Annotated Libraries Using Quantitative High-Throughput Screening (AID 1296008); settings: Five cell lines viability, CellTiter-Glo ATP luminescence, 48-72 h; max response: hits give low values
Outline: as §1

MKL-1 = test: qHTS assay to identify novel small-molecules to repurpose for Merkel cell carcinoma treatment (AID 1296009); settings: MCC and control cell lines, CellTiter-Glo viability, 72 h; series mostly up to 46 µM; further: potency means the concentration at half of the fitted maximal effect
Outline: as §2

MKL-2 = test: as above; settings: MCC and control cell lines, CellTiter-Glo viability, 72 h; series mostly up to 46 µM
Outline: as §2

UISO = test: as above; settings: MCC and control cell lines, CellTiter-Glo viability, 72 h; series mostly up to 46 µM
Outline: as §2

HEK293T = test: as above; settings: MCC and control cell lines, CellTiter-Glo viability, 72 h; at 44.8 µM (top of the series) unless noted
Outline: as §2

NIH3T3 [2] = test: as above; settings: MCC and control cell lines, CellTiter-Glo viability, 72 h; at 44.8 µM (top of the series) unless noted
Outline: as §2
Further: nearly all actives have a fitted effect of over 60% in size.
On the % scale 0 is the no-effect control and ±100 the full control effect.

CSc1ccc2c(c1)C(N1CCN(C)CC1)Cc1ccccc1S2 (stereo unspecified)
inactive: max response (KB-3-1) 0.66% | outcome (HACAT) | Potency (MCC-13) | Potency (MCC-26)

CC(C)c1c(C(=O)Nc2ccccc2)c(-c2ccccc2)c(-c2ccc(F)cc2)n1CC[C@@H](O)C[C@@H](O)CC(=O)O
inactive: max response (KB-3-1) -3.5% | max response (NIH3T3 [1]) -9.75% and 4.05%
active: Potency (MCC-13) 23.7 µM | Potency (MCC-26) 23.7 µM | Potency (MKL-1) 3.35 µM | Potency (MKL-2) 2.66 µM | Potency (UISO) 10.6 µM

CSc1ccc2c(c1)N(CCC1CCCCN1C)c1ccccc1S2 (stereo unspecified)
active: Potency (MCC-13) 26.6 µM | Potency (MKL-1) 11.9 µM | Potency (MKL-2) 3.35 µM | Potency (UISO) 26.6 µM
inactive: max response (KB-3-1) -7.5%

CC(=O)c1ccc2c(c1)N(CCCN(C)C)c1ccccc1S2
inactive: max response (KB-3-1) -1.52% | max response (NIH3T3 [1]) 1.48% | Potency (MCC-13) | Potency (MCC-26) | Potency (MKL-1) | Potency (UISO)

CC(O)CN(CCN(CC(C)O)CC(C)O)CC(C)O (stereo unspecified)
inactive: outcome (NIH3T3 [1]) | outcome (HACAT) | outcome (HEK293T) | Potency (MCC-13) | Potency (MCC-26) | Potency (MKL-1) | Potency (MKL-2) | outcome (NIH3T3 [2]) | Potency (UISO)

COCCOC(=O)C1=C(C)NC(C)=C(C(=O)OC/C=C/c2ccccc2)C1c1cccc([N+](=O)[O-])c1 (stereo unspecified)
active: Potency (MKL-1) 21.1 µM
inactive: max response (KB-3-1) 22.9% | Potency (MCC-26)

CCOC(=O)[C@H](CCc1ccccc1)N[C@@H](C)C(=O)N1C(=O)N(C)C[C@H]1C(=O)O
inactive: max response (NIH3T3 [1]) 4.99% | outcome (NIH3T3 [1]) | outcome (HACAT) | outcome (HEK293T) | Potency (MCC-13) | Potency (MCC-26) | Potency (MKL-1) | Potency (MKL-2) | outcome (NIH3T3 [2]) | Potency (UISO)

CC(CN(C)C)CN1c2ccccc2CCc2ccccc21 (stereo unspecified)
inactive: max response (KB-3-1) 4.48% | max response (NIH3T3 [1]) 4.54% | Potency (MCC-13) | Potency (MCC-26) | Potency (MKL-1) | Potency (UISO)

CC(C)C(=O)c1c(C(C)C)nn2ccccc12
inactive: max response (KB-3-1) -2.88% | max response (NIH3T3 [1]) -15.3% | Potency (MCC-13) | Potency (MCC-26) | Potency (MKL-1) | Potency (MKL-2) | Potency (UISO)

COc1ccc2cc1Oc1ccc(cc1)C[C@H]1c3c(cc4c(c3Oc3cc5c(cc3OC)CCN(C)[C@@H]5C2)OCO4)CCN1C
active: Potency (MKL-1) 23.7 µM | Potency (MKL-2) 3.35 µM
inactive: max response (KB-3-1) 0.814% | outcome (HACAT) | Potency (MCC-13) | Potency (MCC-26)

CNCCC(Oc1ccc(C(F)(F)F)cc1)c1ccccc1 (stereo unspecified)
inactive: max response (KB-3-1) 2.04%
active: Potency (MKL-1) 26.6 µM

[Cl][In]([Cl])[Cl]
inactive: max response (KB-3-1) 0.288% and -3.71% | max response (NIH3T3 [1]) -11.3% | Potency (MCC-26) | Potency (MKL-1) | Potency (MKL-2)

C[C@@H]1CC[C@@]2(OC1)O[C@H]1C[C@H]3[C@@H]4CC[C@H]5C[C@@H](O)CC[C@]5(C)[C@H]4CC(=O)[C@]3(C)[C@H]1[C@@H]2C
inactive: outcome (NIH3T3 [1]) | outcome (HACAT) inactive [at 4.96 µM] | outcome (HEK293T) inactive [at 4.96 µM] | activity change, negative = cytotoxicity (MCC-13) -5.49% [at 4.84 µM] | activity change, negative = cytotoxicity (MCC-26) 5.06% [at 4.84 µM] | activity change, negative = cytotoxicity (MKL-1) 7.37% [at 4.84 µM] | activity change, negative = cytotoxicity (MKL-2) 2.92% [at 4.84 µM] | outcome (NIH3T3 [2]) inactive [at 4.96 µM]

CC1=C(/C=C/C(C)=C/C=C/C(C)=C/C(=O)O)C(C)(C)CCC1
inactive: max response (KB-3-1) -14.5% | max response (NIH3T3 [1]) -0.598% | Potency (MCC-13) | Potency (MCC-26) | Potency (UISO)

C[C@H]1O[C@H](O[C@H]2[C@H](O)[C@@H](O)[C@@H](O[C@H]3[C@H](O)[C@@H](O)[C@H](O)O[C@@H]3CO)O[C@@H]2CO)[C@H](O)[C@@H](O)[C@@H]1N[C@H]1C=C(CO)[C@@H](O)[C@H](O)[C@H]1O
inactive: outcome (NIH3T3 [1]) | outcome (HACAT) | outcome (HEK293T) | Potency (MCC-13) | Potency (MCC-26) | Potency (MKL-1) | Potency (MKL-2) | outcome (NIH3T3 [2]) | Potency (UISO)

CCCn1cnc2c1c(=O)n(CCCCC(C)=O)c(=O)n2C
inactive: max response (KB-3-1) 4.64% | max response (NIH3T3 [1]) -3.42% | Potency (MCC-13) | Potency (MCC-26) | Potency (MKL-1) | Potency (MKL-2) | Potency (UISO)

C[C@]12C[C@H](O)[C@H]3[C@@H](CCC4=CC(=O)CC[C@@]43C)[C@@H]1CC[C@@H]2C(=O)CO
inactive: outcome (HEK293T) | Potency (MCC-13) | Potency (MCC-26) | Potency (MKL-1) | Potency (MKL-2) | Potency (UISO)

Cc1cccc(C)c1NC(=O)CN(CC(=O)O)CC(=O)O
inactive: max response (NIH3T3 [1]) -7.57% | outcome (HACAT) | outcome (HEK293T) | Potency (MCC-13) | Potency (MCC-26) | Potency (MKL-1) | Potency (MKL-2) | Potency (UISO)

O=C1Nc2ccc(Cl)cc2[C@@](C#CC2CC2)(C(F)(F)F)O1
inactive: max response (NIH3T3 [1]) 3.57% | outcome (HACAT) | Potency (MCC-26)
